High-throughput results as filed in PubChem.
The list is not random: actives were taken first. Their share in the collection is about 3.6%.
Myeloid diff 2 = compounds promoting myeloid differentiation; ER-HoxA9 myeloid progenitors, lysozyme-GFP differentiation, flow cytometry; calls only at 10 µM; hit rate 1% among 360,000;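 active = normalized GFP-positive differentiation at or above the plate's own cutoff, the solvent-only control mean plus 3 SD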;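 also: cells exposed to compound for four days before flow analysis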
NRP1-CendR mod = NRP-1/CendR interaction modulation | FAM-RPARPAR peptide binding to NRP-1, fluorescence polarization | hit rate 0.85% among 360,000 | AID 602438 | inhibition, % at 25 µM | O14786;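 active = inhibition or corrected inhibition above about 18%, plus a signal ratio from 0.5 to 1.5, limit read from the data, passing the limit was not always enough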
CRFBP-R2 block = blocks CRF-induced signaling of the CRF-BP/CRF-R2 complex. HEK293 CRF-R2/CRF-BP, CRF-induced calcium fluorescence. inhibition, % at 11.8 µM. hit rate 0.59% among 350,000;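 active = inhibition of the ligand-induced calcium signal above about 50% at the single tested concentration, limit read from the data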
NadD block = inhibitors of Staphylococcus aureus NadD; inhibition, % at 20 µM; purified NadD enzyme, colorimetric absorbance read-out; AID 602399; hit rate 0.78% among 360,000; in the data active = inhibition above about 26%
FAS-TE inh = blocks the thioesterase domain of human fatty acid synthase. recombinant FAS-TE, OMFH fluorogenic substrate, fluorescence endpoint. inhibition, % at 15 µM. hit rate 0.67% among 360,000;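 active = compounds whose normalised, plate-corrected inhibition of enzyme fluorescence in the single-dose primary screen is 50% or more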;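 also: 0% = DMSO with enzyme and 100% = substrate without enzyme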
FAS-TE conf = FAS thioesterase (human) inhibition, confirmation | shares compounds with FAS-TE inh | recombinant FAS-TE, OMFH fluorogenic substrate, fluorescence | inhibition, % at 15 µM | hit rate 45% among 2,300 | AID 624325;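 active = compounds inhibiting the enzyme by at least 50% at 15 µM in any one of the replicates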;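 also: 0% = enzyme with DMSO only and 100% = wells lacking enzyme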
* marks the source's active call; other numbers are inactive results; i = inactive; ? = inconclusive; nt = no result shown.

SMILES	Myeloid diff 2	NRP1-CendR mod	CRFBP-R2 block	NadD block	FAS-TE inh	FAS-TE conf
O=C1c2ccccc2S(=O)(=O)c2cc(C(=O)N3CCN(c4c(Cl)cncc4Cl)CC3)ccc21	i	0	0	7	62*	21
COc1ccc(C(C)(C)C)cc1NC(=O)c1cc(S(=O)(=O)N(C)C)ccc1N1CCCC1	?	10	-10	8	68*	24
O=C(O)CCN1C(=O)/C(=C\c2ccncc2)SC1=S	i	11	0	-3	-3	nt
Cc1ccc(S(=O)(=O)NCCc2cccs2)cc1	i	-10	6	-3	0	nt
COc1ccc2c(c1)[C@H]1[C@H](CO2)[C@H](c2ccccc2)[C@]2(C)C(=O)Nc3cc(F)ccc3C(=O)N12	i	9	22	-10	54*	30
Cc1cc(-c2ccc(C(C)C)c(S(=O)(=O)Nc3ccccn3)c2)on1	i	3	-6	-5	-6	nt
COc1ccc(C(=O)Nc2nc3c(s2)CCCC3)cc1S(=O)(=O)N1CCCc2ccccc21	i	-5	-3	27	63*	17
COC(=O)C(Cc1ccccc1)NC(=O)CCc1c[nH]c2ccccc12 (stereo not drawn)	i	-5	-6	-8	-2	nt
COCCNC(=O)C(=O)NNS(=O)(=O)c1ccc2ccccc2c1	i	9	-1	-5	-4	nt
O=C(Nc1ccccc1)c1cccc(N2C(=O)C3C4C=CC(C4)C3C2=O)c1 (stereo not drawn)	nt	4	-1	-2	-1	nt
C/C(=N/Nc1ccc(C(=O)O)cc1)c1ccc2c(c1)Nc1ccccc1S2	i	-16	-14	10	52*	62*
COc1ccc(C(=O)N2CCC2(C)C(=O)NC(C)C)cc1 (stereo not drawn)	i	-10	nt	3	-7	nt
CC[C@@]12C(=O)N(c3ccc(OC)cc3)C(=O)N1[C@H](c1ccc(Cl)cc1)[C@@H]1C(=O)N(C3CCCCC3)C(=O)[C@@H]12	i	-2	-6	8	67*	42
O=C(NC(NC(=S)Nc1c(Cl)cccc1Cl)C(Cl)(Cl)Cl)c1cccc([N+](=O)[O-])c1 (stereo not drawn)	i	1	28	2	55*	7
COc1ccc2c(c1)OC[C@H]1[C@H]2N2C(=O)CN(Cc3ccc(Cl)cc3)C(=O)[C@@]2(C)[C@H]1c1ccccc1	i	-20	-5	19	75*	29
CS(=O)(=O)N1CCc2cc(-c3csc(NC(=O)Cc4ccccc4)n3)ccc21	i	14	6	3	64*	58*
COc1ccc(Cn2cc(CN3CCc4onc(-c5ccccc5OC)c4C3=O)nn2)cc1	i	8	nt	-3	-3	nt
CCC(C)Nc1nc2c(c(=O)[nH]c(=O)n2C)n1CCCc1ccccc1 (stereo not drawn)	i	9	6	-3	-1	nt
COCc1c(C(=O)NCC(c2ccco2)N2CCCC2)oc2ccccc12 (stereo not drawn)	i	-13	-9	6	1	nt
CCC1(C)CC(C#N)(C#N)C(=O)NC1=O (stereo not drawn)	i	12	nt	-1	-5	nt
CN(N=Cc1ccc([N+](=O)[O-])cc1)c1ccccn1	i	80	5	-2	50*	-37
O=C1OCCN1C(=O)[C@H]1[C@H](c2ccc(Cl)cc2)C(c2cccc(Cl)c2)=NN1c1ccccc1	i	-9	1	28	94*	7
Cc1nn(-c2ncc(C(F)(F)F)cc2Cl)c(=O)n1-c1c(F)cccc1F	i	-1	5	1	-6	nt
CCOC(=O)[C@]12CCCC=C1N(Cc1cccc3ccccc13)C(=O)[C@H](CC(=O)NCCc1ccccc1OC)C2	i	-9	nt	-2	21	nt
Cc1cccc(NC(=O)c2nc[nH]c2C(=O)NCc2ccccc2)c1	i	16	1	1	0	nt
COc1ccc(NC(=O)CSc2nc3ccccc3nc2N2CCCC2)cc1	i	-15	-1	5	24	nt
CN(CCOc1ccccc1)CC(=O)Nc1ccc([N+](=O)[O-])cc1Cl	i	11	-5	-2	60*	39*
CCCCCCCCOC(=O)C1=C(C)Nc2nnnn2C1c1cccs1 (stereo not drawn)	i	-6	-4	-2	62*	41
NS(=O)(=O)c1ccc(NC(=O)CSc2nc3c(c(=O)[nH]2)CCCC3)cc1	i	-6	2	-6	-4	nt
CC(C)C[C@@H](CN1CCC[C@@H]1CN1C(=S)NC[C@@H]1Cc1ccccc1)N1C[C@H](Cc2ccc(O)cc2)N(CC2CCCCC2)C1=S	i	9	nt	-2	-34	nt
